In PubChem BioAssay AID1159580 (chemical genetic matrix, 2015):
In all, about 5,500 compounds went through this assay and about 2,000 (36%) were called active. Inconclusive results (about 18%) are left out. Rule as the data show it: active = normalized growth mostly below about 0.91 (no sharp cut-off); inconclusive = no clear call, values can overlap the other calls; inactive = mostly above about 0.92. Some of the results follow.

Test: chemical genetic growth profiling, strain panel (AID 1159580);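 also: tested at 20 µM; growth read once vehicle control cultures reached saturation at 30 °C; 1 = growth at the plate median or of vehicle wells; lower values mean less growth of the strain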
Settings: growth OD

Measured: normalized growth

COC1=C(OC)C(=O)C(C/C=C(\C)CC/C=C(\C)CC/C=C(\C)CC/C=C(/C)CC/C=C(\C)CC/C=C(\C)CC/C=C(\C)CC/C=C(\C)CC/C=C(\C)CCC=C(C)C)=C(C)C1=O
inactive: S. cerevisiae deletion strains, locus YJR043C, strain POL32, hits give low values 1.03 | S. cerevisiae deletion strains, locus YJR066W, strain TOR1, hits give low values 0.982 | S. cerevisiae deletion strains, locus YKL009W, strain mrt4, hits give low values 1.07 | S. cerevisiae deletion strains, locus YKL068W, hits give low values 0.99 | S. cerevisiae deletion strains, locus YKL085W, strain MDH1 (second series), hits give low values 1 | S. cerevisiae deletion strains, locus YKL085W, strain MDH1, hits give low values 1 | S. cerevisiae deletion strains, locus YKL160W, strain elf1, hits give low values 0.988 | S. cerevisiae deletion strains, locus YKR001C, strain vps1, hits give low values 0.999 | S. cerevisiae deletion strains, locus YKR026C, strain gcn3, hits give low values 0.986 | S. cerevisiae deletion strains, locus YKR091W, strain srl3, hits give low values 0.98 | S. cerevisiae deletion strains, locus YLL001W, strain dnm1, hits give low values 0.974 | S. cerevisiae deletion strains, locus YLL026W, hits give low values 1 | S. cerevisiae deletion strains, locus YLL041C, strain sdh2, hits give low values 0.973 | S. cerevisiae deletion strains, locus YLR027C, strain aat2, hits give low values 0.988 | S. cerevisiae deletion strains, locus YLR039C, strain RIC1, hits give low values 1.04 | S. cerevisiae deletion strains, locus YLR058C, strain SHM2, hits give low values 0.985 | S. cerevisiae deletion strains, locus YLR102C, strain apc9, hits give low values 0.994 | S. cerevisiae deletion strains, locus YLR113W, strain HOG1, hits give low values 0.986 | S. cerevisiae deletion strains, locus YLR221C, strain rsa3, hits give low values 0.97 | S. cerevisiae deletion strains, locus YLR258W, strain gsy2, hits give low values 0.982 | S. cerevisiae deletion strains, locus YLR262C, strain YPT6 (second series), hits give low values 0.942 | S. cerevisiae deletion strains, locus YLR262C, strain YPT6, hits give low values 0.972 | S. cerevisiae deletion strains, locus YLR268W, strain sec22, hits give low values 1.03 | S. cerevisiae deletion strains, locus YLR320W, strain mms22, hits give low values 0.991 | S. cerevisiae deletion strains, locus YLR330W, strain CHS5, hits give low values 1.01 | S. cerevisiae deletion strains, locus YLR342W, strain FKS1 (second series), hits give low values 1.1 | S. cerevisiae deletion strains, locus YLR342W, strain FKS1, hits give low values 0.96 | S. cerevisiae deletion strains, locus YLR357W, strain rsc2, hits give low values 0.987 | S. cerevisiae deletion strains, locus YLR370C, strain arc18, hits give low values 0.953 | S. cerevisiae deletion strains, locus YLR371W, strain rom2, hits give low values 0.99 | S. cerevisiae deletion strains, locus YLR384C, strain iki3, hits give low values 0.988 | S. cerevisiae deletion strains, locus YLR418C, strain cdc73, hits give low values 0.997 | S. cerevisiae deletion strains, locus YML016C, strain PPZ1, hits give low values 1.01 | S. cerevisiae deletion strains, locus YML032C, strain rad52, hits give low values 0.971 | S. cerevisiae deletion strains, locus YML120C, strain ndi1, hits give low values 0.985 | S. cerevisiae deletion strains, locus YML124C, strain tub3, hits give low values 0.99 | S. cerevisiae deletion strains, locus YMR058W, strain fet3, hits give low values 0.977 | S. cerevisiae deletion strains, locus YMR078C, strain ctf18, hits give low values 0.992 | S. cerevisiae deletion strains, locus YMR125W, strain sto1, hits give low values 0.972 | S. cerevisiae deletion strains, locus YMR129W, hits give low values 0.974 | S. cerevisiae deletion strains, locus YMR205C, strain PFK2, hits give low values 1.01 | S. cerevisiae deletion strains, locus YMR223W, strain ubp8, hits give low values 1.01 | S. cerevisiae deletion strains, locus YMR231W, strain pep5, hits give low values 0.981 | S. cerevisiae deletion strains, locus YMR307W, strain GAS1, hits give low values 1.13 | S. cerevisiae deletion strains, locus YNL067W, strain RPL9B, hits give low values 0.995 | S. cerevisiae deletion strains, locus YNL071W, strain lat1, hits give low values 0.965 | S. cerevisiae deletion strains, locus YNL183C, strain NPR1, hits give low values 0.982 | S. cerevisiae deletion strains, locus YNL209W, strain ssb2, hits give low values 0.971 | S. cerevisiae deletion strains, locus YNL233W, strain BNI4, hits give low values 1 | S. cerevisiae deletion strains, locus YNL248C, strain rpa49, hits give low values 0.974 | S. cerevisiae deletion strains, locus YNL250W, strain rad50, hits give low values 0.985 | S. cerevisiae deletion strains, locus YNL271C, strain bni1, hits give low values 1.02 | S. cerevisiae deletion strains, locus YNL298W, strain CLA4, hits give low values 0.998 | S. cerevisiae deletion strains, locus YNL307C, strain MCK1, hits give low values 0.995 | S. cerevisiae deletion strains, locus YNL322C, strain KRE1 (second series), hits give low values 0.958 | S. cerevisiae deletion strains, locus YNL322C, strain KRE1, hits give low values 0.994 | S. cerevisiae deletion strains, locus YNR049C, strain mso1, hits give low values 0.971 | S. cerevisiae deletion strains, locus YNR052C, strain pop2, hits give low values 1 | S. cerevisiae deletion strains, locus YOL012C, strain htz1 0.872 | S. cerevisiae deletion strains, locus YOL147C, strain pex11, hits give low values 1 | S. cerevisiae deletion strains, locus YOR001W, strain rrp6, hits give low values 0.932 | S. cerevisiae deletion strains, locus YOR061W, strain CKA2, hits give low values 0.981 | S. cerevisiae deletion strains, locus YOR069W, strain VPS5, hits give low values 1.01 | S. cerevisiae deletion strains, locus YOR070C, strain gyp1, hits give low values 0.975 | S. cerevisiae deletion strains, locus YOR080W, strain dia2, hits give low values 0.999 | S. cerevisiae deletion strains, locus YOR083W, strain WHI5, hits give low values 0.998 | S. cerevisiae deletion strains, locus YOR106W, strain vam3, hits give low values 0.973 | S. cerevisiae deletion strains, locus YOR136W, strain idh2, hits give low values 0.998 | S. cerevisiae deletion strains, locus YOR144C, strain elg1, hits give low values 0.987 | S. cerevisiae deletion strains, locus YOR184W, strain ser1, hits give low values 1 | S. cerevisiae deletion strains, locus YOR231W, strain MKK1, hits give low values 1.05 | S. cerevisiae deletion strains, locus YOR265W, strain rbl2, hits give low values 0.99 | S. cerevisiae deletion strains, locus YOR270C, strain vph1, hits give low values 0.967 | S. cerevisiae deletion strains, locus YOR290C, strain snf2, hits give low values 0.992 | S. cerevisiae deletion strains, locus YOR316C, strain cot1, hits give low values 0.994 | S. cerevisiae deletion strains, locus YPL051W, strain arl3, hits give low values 1 | S. cerevisiae deletion strains, locus YPL055C, strain LGE1, hits give low values 1.02 | S. cerevisiae deletion strains, locus YPL078C, strain atp4, hits give low values 0.965 | S. cerevisiae deletion strains, locus YPL106C, strain sse1, hits give low values 0.963 | S. cerevisiae deletion strains, locus YPL240C, strain hsp82, hits give low values 0.982 | S. cerevisiae deletion strains, locus YPL241C, strain CIN2, hits give low values 0.996 | S. cerevisiae deletion strains, locus YPL256C, strain CLN2, hits give low values 1.04 | S. cerevisiae deletion strains, locus YPR119W, strain clb2, hits give low values 0.981 | S. cerevisiae deletion strains, locus YPR141C, strain kar3, hits give low values 0.981 | S. cerevisiae deletion strains, locus YPR163C, strain tif3, hits give low values 0.992 | S. cerevisiae deletion strains, locus YPR167C, strain met16, hits give low values 0.982 | S. cerevisiae deletion strains, strain wtn01, hits give low values 1.02 | S. cerevisiae strains, strain wild type, hits give low values 1.01
